Bioassay records from PubChem BioAssay.
Compounds with a hit are over-represented: about 11% of the library has one in this group of screens.
hNpr1 antagonist: human Npr1 receptor antagonism. Potency, µM (highest dose often 46.3 µM), inactives show top-dose activity change, negative = inhibition, usual class: inhibitors. HEK293 hNpr1 GloSensor cGMP, ANP-stimulated luminescence. AID 1347048. hit rate 1.6% among 76,000; calls by dose curve; note: nearly all actives have a fitted effect of over 60% in size
Target sequence (P16066 whole entry, looked up): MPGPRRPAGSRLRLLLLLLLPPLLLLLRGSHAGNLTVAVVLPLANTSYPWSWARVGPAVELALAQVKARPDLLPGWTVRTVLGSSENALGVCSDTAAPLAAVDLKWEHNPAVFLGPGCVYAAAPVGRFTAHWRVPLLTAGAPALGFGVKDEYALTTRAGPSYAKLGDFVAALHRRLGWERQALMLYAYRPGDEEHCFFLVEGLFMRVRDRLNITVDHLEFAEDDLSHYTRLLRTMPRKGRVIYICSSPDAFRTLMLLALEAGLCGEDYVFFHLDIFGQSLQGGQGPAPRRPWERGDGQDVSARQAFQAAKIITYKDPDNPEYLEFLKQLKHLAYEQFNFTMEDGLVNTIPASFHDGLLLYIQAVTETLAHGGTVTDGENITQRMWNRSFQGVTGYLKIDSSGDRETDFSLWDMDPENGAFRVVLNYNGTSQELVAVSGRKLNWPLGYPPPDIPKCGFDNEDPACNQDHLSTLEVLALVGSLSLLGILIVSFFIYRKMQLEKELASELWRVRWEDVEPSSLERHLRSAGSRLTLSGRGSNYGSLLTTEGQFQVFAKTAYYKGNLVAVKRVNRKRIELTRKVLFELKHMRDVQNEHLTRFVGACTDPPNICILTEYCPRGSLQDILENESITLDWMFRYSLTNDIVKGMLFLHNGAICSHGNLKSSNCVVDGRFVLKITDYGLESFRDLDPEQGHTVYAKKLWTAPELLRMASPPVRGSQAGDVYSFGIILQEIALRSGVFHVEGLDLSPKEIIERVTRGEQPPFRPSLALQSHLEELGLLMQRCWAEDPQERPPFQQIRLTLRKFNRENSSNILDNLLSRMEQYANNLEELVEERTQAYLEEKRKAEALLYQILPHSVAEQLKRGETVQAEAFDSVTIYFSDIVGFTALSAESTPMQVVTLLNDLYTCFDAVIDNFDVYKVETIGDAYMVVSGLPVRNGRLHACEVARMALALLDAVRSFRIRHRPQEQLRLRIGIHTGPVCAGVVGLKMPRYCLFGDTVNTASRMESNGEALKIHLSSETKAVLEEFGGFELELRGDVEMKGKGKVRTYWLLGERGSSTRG
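HEK293 cells stably expressing human Npr1 and cGMP GloSensor pGS-40F, loaded 2 h with 2% GloSensor reagent, given compound 30 min at room temperature. Luminescence read before and 20 min after 0.1 nM hNppA.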
NIH3T3 tox: kills NIH 3T3 cells | NIH 3T3 viability, CellTiter-Glo ATP luminescence, 48-72 h | Potency, µM (series often up to 96.7 µM), inactives show at the highest dose activity change, negative = cytotoxicity, actives largely listed as inhibitors | hit rate 4.3% among 94,000 | AID 1345082; note: nearly all actives have a fitted effect of over 55% in size
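First NIH 3T3 cells are plated at 400 cells/well; next compound is pinned in; then plates incubate 48 or 72 hr at 37 °C; finally CellTiter-Glo is added and luminescence read after 10 min.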
FLuc inh: blocks purified firefly luciferase enzyme activity | AID 1347043 | Potency, µM (highest dose often 115 µM), actives largely listed as inhibitors | purified P. pyralis luciferase, luminescence, biochemical | hit rate 2.5% among 76,000; note: nearly all actives have a fitted effect of over 65% in size
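Luminescence read by CCD imager after adding enzyme (10nM final) to wells holding compound, titrated in qHTS. Substrates 10uM each D-luciferin and ATP; buffer 50mM Tris acetate pH 7.5, 10mM Mg acetate, Tween-20, BSA.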
HEK cytotox: cytotoxic compounds in HEK 293 cells. AID 1345083. hit rate 6.6% among 94,000. HEK 293 viability, ATP luminescence (CellTiter-Glo), 48-72 h. Potency, µM (series often up to 115 µM), for the others: at the highest dose activity change, negative = cytotoxicity, hits mostly inhibitors; note: nearly all actives have a fitted effect of over 60% in size
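HEK 293 cells at 250 cells/well were exposed to compounds by pintool transfer for 48 or 72 hr at 37 degree Celsius, 5% CO2. Viability was read as ATP-coupled luminescence with CellTiter-Glo after 10 min at room temperature.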
An asterisk follows results filed as active; i = inactive; u = inconclusive; x = not tested or not shown; [ ] = dose if it differs, or a comment. Unless noted, calls come from the whole dose curve; as a rule, active = well fitted curve in the direction sought with a large enough effect; inconclusive = small, poorly fitted or top-dose-only effect, or another doubt; inactive = no such curve, though single readings can be large; an effect the other way counts as inactive or inconclusive. % is set by controls: 0 for no effect and ±100 for the full control effect; potency is the fitted concentration of half-maximal effect.

SMILES	hNpr1 antagonist	NIH3T3 tox	FLuc inh	HEK cytotox
Cc1ccc(C(=O)NC2CCN(c3ccnc4ccnn34)C2)cc1 (stereo not given)	x	u	x	63µM*
CCn1ccc(C(=O)N2CC(Oc3ccc(-c4nc(-c5ccccc5)no4)cc3)C2)n1	-17%	40µM*	u	u
Cc1ccc(C(=O)N2CCN(C(=O)c3nc4cccnc4n(CCc4ccccc4)c3=O)CC2)cc1	x	-22%	x	u
CCNC(=O)C12CCCC=C1N(C1CCCC1)C(=O)CC2 (stereo not given)	-6%	-13%	40µM*	4%
CN(CC[C@H]1CN(C(=O)c2cccs2)CC[C@H]1CC(=O)O)c1ccccc1	5%[70.6 µM]	0%[174 µM]	i	i
CN1c2cccnc2CN(CC2CCCCC2)CC[C@H]1CO	-2%[70.6 µM]	50µM*	i	u
COc1ccc(-c2ccc3ncc(Nc4ccccc4F)n3n2)cc1OC	0%[70.6 µM]	35µM*	i	45µM*
COc1cccc(C(=O)N2CCC(N3C[C@H](O)C[C@H]3C(=O)Nc3ccccc3OC)CC2)c1	-2%	-11%	i	u
Cc1nnc2ccc(N3CCC(NC(=O)c4ccc(F)cc4)CC3)nn12	x	-27%	x	-20%
COCCOCc1nc(C2CCN(C(=O)CCc3ccccc3)C2)no1 (stereo not given)	x	2%	x	0%
O=C(NCc1ccccc1Cl)c1cn2cc(-c3ccccc3)sc2n1	x	-14%	x	-1%
COC(=O)N(C)Cc1cccc(N2CCN(Cc3c(Cl)ccc(Cl)c3Cl)CC2)c1F	x	-32%	x	u
CC(C)N1C[C@H](Oc2ccccc2)[C@@H]1C1CCN(C(=O)c2cccc(C#N)c2)CC1	x	-13%	x	i
CC(=O)N(C)Cc1ccc(-c2ccccc2)cc1	0%[70.6 µM]	-24%[138 µM]	u	u
O=C(Cc1ccccc1)N1CCC2(CC1)CC(N(C(=O)c1ccccc1)C1CC1)CCO2 (stereo not given)	-14%	-17%	i	u
O=C1N2CCCC2CN1C1CCN(Cc2ccc(C(F)(F)F)cc2)CC1 (stereo not given)	u	u	i	40µM*
Cc1nnc2ccc(N3CCN(C(=O)c4ccc(Cl)nc4)CC3)nn12	x	-25%	x	-3%
CSc1ccc(-c2cccc(C(=O)NCC(=O)NCc3ccc(F)cc3)c2)cc1	x	u	x	16µM*
COc1cccc(-c2ccc(NC(=O)C3CCCN3C(=O)CNC(C)=O)cc2)c1 (stereo not given)	0%	-29%	i	u
Cc1nnc(-c2cc(-c3ccsc3)ccn2)n1Cc1ccccc1	-11%[70.6 µM]	u	u	u
CN1CCC(N[C@H]2C[C@@H](Cc3cc(-c4ccc(F)cc4)on3)C2(C)C)CC1	u	7.1µM*	63µM*	8.9µM*
COc1ccccc1CN1CCNc2cnc(-c3ccccc3)cc2C1	-15%[70.6 µM]	u	i	79µM*
O=C(Nc1cccc(-c2nnc3n2CCCC3)c1)C1CC1	5%	-11%	i	6%
COc1ccc(Cl)cc1NC(=O)Cn1c(N(C)Cc2ccccc2)nc(C)cc1=O	-12%	u	i	u
Cc1noc(C)c1CN1CC[C@@H]2OCC(=O)N(Cc3c[nH]c4ccccc34)[C@H]2CC1	-10%[70.6 µM]	-26%[138 µM]	i	u
SMILES	hNpr1 antagonist	NIH3T3 tox	FLuc inh	HEK cytotox
Cc1ccc(Nc2ccnc(N3CCCC(C(=O)NCC4CC4)C3)n2)cc1 (stereo not given)	x	35µM*	x	35µM*
Cc1cc(=O)n(CC(=O)Nc2ccc(C)c(C)c2)c(N2CCC(C)CC2)n1	-30%	u	i	u
Cc1ccc(-c2cccc(CN3CCCC3C(=O)N3CCCCC3)c2)cc1Cl (stereo not given)	x	32µM*	x	32µM*
Cc1ccc(NC(=O)Cn2nc3n(c2=O)CCCC3)cc1Cl	1%	-6%	i	11%
CNC(=O)CCn1ncc2cc(OC3CCc4cccc(-c5ccc(OC)cc5)c43)ccc21 (stereo not given)	-19%[70.6 µM]	50µM*	i	79µM*
CC(C)NC(=O)N1CC(CNC(=O)C2CC2)C2(CCCCC2)C1 (stereo not given)	x	-21%	x	-5%
CNC(=O)c1ccc2c(c1)C1(CCN(CC3CC3)C1)CN2Cc1ccccc1 (stereo not given)	3%[70.6 µM]	u	i	100µM*
COc1ccc(CN2CCCCCNC(=O)CC2c2ccccc2)cc1Cc1c(C)noc1C (stereo not given)	-11%	35µM*	i	u
CC1=C[C@@H](CNC(=O)c2ccccc2)[C@H](C(C)C)C[C@H]1Cc1nc2ccccc2n1C	u	32µM*	i	25µM*
CNC(=O)CCn1ncc2cc(OCc3ccccc3-c3ccccc3OC)ccc21	-15%[70.6 µM]	89µM*	40µM*	u
CCCN1C(=O)[C@@H]2[C@@H](CCN2C(=O)CSCC(=O)O)N(Cc2cccs2)C1=O	0%[70.6 µM]	-15%[138 µM]	i	-3%[172 µM]
CC(=O)N1CCC(CC(=O)N2C[C@@H](Oc3ccccc3)C[C@H]2C(=O)NC2CC2)CC1	x	-19%	x	-7%
Cn1ccc2c(C(=O)NCCc3cnc[nH]3)nc(-c3cnn(Cc4ccccc4)c3)cc21	-6%[70.6 µM]	79µM*	i	u
Cn1ncc2c(C(=O)N3CCC(C#N)CC3)cc(-c3ccc(Cl)cc3Cl)nc21	x	-32%	x	u
O=C1N(CC2CCOCC2)CCOC12CCN([S+](=O)([O-])c1cccs1)CC2	-2%[70.6 µM]	u	i	-19%[172 µM]
CNC(=O)N1CCC(Cc2noc(C3CCOCC3)n2)C1 (stereo not given)	-6%	-1%	i	-23%
O=C(c1ccc(F)cc1)N1CCC(C(=O)N2CCC(N3Cc4cccn4C3=O)CC2)CC1	x	u	x	-29%
CCCNC(=O)Cc1ccc(N(Cc2ccc(C)cc2)C(=O)c2ccco2)cc1	-2%	-26%	i	u
CC1=C[C@@H](CN2C(=O)C(C)=C(C)C2=O)[C@H](C(C)C)C[C@H]1Cc1nc2ccc(C)cc2[nH]1	u	28µM*	i	22µM*
CCNc1cc(N2CCC(CCC(=O)Nc3cccc(OC)c3)CC2)ncn1	u	-15%	u	u
O=C(O)Cn1ccc2cc(OCC3CCN(C(=O)C4CCCC4)CC3)cnc21	0%[70.6 µM]	100µM*	i	3%[172 µM]
Cc1cc(C(=O)N(Cc2ccncc2)Cc2cccc(OCCc3ccc(F)cc3)c2)n(C)n1	-28%	u	i	u
COc1ccc(Nc2ccnc(N3CCC(NC(=O)c4ccccn4)CC3)n2)cc1	x	40µM*	x	u
O=C(c1ccc2oc(-c3ccc(C(F)(F)F)cc3)nc2c1)N1CCOCC1	-14%	u	i	u
O=C(c1ccoc1)N1CCCC(n2cc(-c3nc(-c4ccccc4)no3)nn2)C1 (stereo not given)	u	u	u	50µM*
COC(=O)[C@@H]1Cc2c([nH]c3ccccc23)[C@H]2C[C@@H](NCc3cccnc3)C[C@@H](c3ccc(F)c(F)c3)N21	-2%	u	i	25µM*
